Among the data in PubChem BioAssay (NCATS) are outcome values, retold here.

Inconclusive results are not listed. Activity calls are given as the source filed them. The call rests on the fitted dose curve; in most records, active means well fitted inhibition curve with a large enough effect; inconclusive means small, poorly fitted or top-dose-only effect; inactive means no such curve, though single readings can be large or run the other way.

The target of this experiment is Rap guanine nucleotide exchange factor 3 (Homo sapiens) (UniProt O95398). Briefly: Confirmatory qHTS for antagonist of cAMP-regulated guanine nucleotide exchange factor 3 (EPAC1) (AID 1645880). Further: nearly all actives have a fitted effect of over 55% in size. Conditions: EPAC1 Rap1B-BODIPY-GDP exchange, fluorescence; series mostly up to 115 µM. From the text: Assay Provider (PI): Xiaodong Cheng Ph.D. The University of Texas Medical Branch, […], TX MLPCN Grant: NS066510 In multi-cellular eukaryotic organisms, the effects of cAMP are transduced by two ubiquitously-expressed intracellular cAMP receptors, the classic protein kinase A/cAMP-dependent protein kinase (PKA/cAPK) and the more recently discovered exchange protein directly activated by cAMP/cAMP-regulated guanine nucleotide exchange factor (EPAC/cAMP-GEF). Both PKA and EPAC are ubiquitously expressed in all tissues, and an increase in intracellular cAMP levels will lead to the activation of both PKA and EPAC. Therefore, careful dissections of the individual role and relative contribution of EPAC and PKA within the overall cAMP signaling in various model systems are critical for further elucidating the mechanism of cAMP signaling. To date no EPAC-specific antagonists and agonist, as well as isoform-specific agonists have been reported, and developing EPAC-specific pharmacological probes to determine the physiological functions that EPAC play in the overall cAMP-mediated signaling remains a major challenge within the research field. Furthermore, identified regulators of EPAC may lead to new mechanism-based therapeutic strategies specifically targeting the EPAC / cAMP-signaling components as EPAC has been implicated to play important roles in major human pathological conditions such as diabetes, heart disease, and cancer. This qHTS will be used to screen the Molecular Libraries Small Molecule Repository (MLSMR) as a concentration-titration series using the NCGC unique quantitative screening (qHTS) platform to find activators for EPAC1. In addition, this assay will also be used as a counterscreen for the EPAC2 qHTS. This fluorescent based assay is developed and validated for EPAC1 that measures exchange using EPAC effector Rap1 complex with BODIPY-GDP, a GDP analog with a tethered fluorophores. Activators are identified by monitoring the change in fluorescence signal as the exchanged free BODIPY-GDP has a reduced fluorescence compared to Rap1-bound BODIPY-GDP. Increase in signal (activation) is the desired outcome for the EPAC1 agonist while no activity in this assay is desired for the EPAC2 agonist counterscreen. Reference: [1] de Rooij, J., Zwartkruis, F. J., Verheijen, M. H., Cool, R. H., Nijman, S. M., Wittinghofer, A., and Bos, J.L. (1998) Nature 396, 474-477. Kawasaki, H., Springett, G. M., Mochizuki, N., Toki, S., Nakaya, M., Matsuda, M., Housman, D. E., and Graybiel, A. M. (1998) Science 282, 2275-2279.
Chain of Rap guanine nucleotide exchange factor 3 (Homo sapiens) (O95398 whole entry, looked up): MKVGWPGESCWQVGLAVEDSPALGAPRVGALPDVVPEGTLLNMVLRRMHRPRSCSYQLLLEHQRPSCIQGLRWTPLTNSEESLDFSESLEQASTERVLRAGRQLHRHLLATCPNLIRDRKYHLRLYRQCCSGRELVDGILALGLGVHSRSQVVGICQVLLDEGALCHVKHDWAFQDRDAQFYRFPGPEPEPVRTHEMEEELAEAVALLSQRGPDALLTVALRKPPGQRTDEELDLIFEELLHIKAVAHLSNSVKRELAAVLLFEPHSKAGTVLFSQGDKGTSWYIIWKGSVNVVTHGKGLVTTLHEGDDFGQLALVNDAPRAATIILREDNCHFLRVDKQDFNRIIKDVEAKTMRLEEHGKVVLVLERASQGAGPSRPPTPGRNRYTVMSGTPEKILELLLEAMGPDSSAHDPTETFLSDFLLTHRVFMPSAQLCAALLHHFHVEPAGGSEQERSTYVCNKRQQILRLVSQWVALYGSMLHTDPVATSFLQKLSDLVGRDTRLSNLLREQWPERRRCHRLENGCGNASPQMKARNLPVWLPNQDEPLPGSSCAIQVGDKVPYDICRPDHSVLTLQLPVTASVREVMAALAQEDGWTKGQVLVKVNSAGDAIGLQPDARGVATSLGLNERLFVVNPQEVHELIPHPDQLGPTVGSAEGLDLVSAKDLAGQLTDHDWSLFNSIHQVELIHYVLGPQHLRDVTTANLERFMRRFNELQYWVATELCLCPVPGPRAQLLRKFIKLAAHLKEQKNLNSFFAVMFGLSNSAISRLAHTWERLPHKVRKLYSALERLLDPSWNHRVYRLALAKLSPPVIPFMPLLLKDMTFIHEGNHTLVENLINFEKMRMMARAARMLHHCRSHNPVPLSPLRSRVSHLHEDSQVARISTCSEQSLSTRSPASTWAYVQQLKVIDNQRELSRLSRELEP
Briefly, three uL of reagents (100 nM EPAC1, 250 nM RAP1B-BODIPY-GDP, 50 uM GDP) were dispensed into a 1536-well Greiner black solid-bottom medium binding assay plate. Controls and test compounds (23 nL) were transferred to the plate via a Kalypsys pin tool equipped with a 1536-pin array. The plates were centrifuged at 1,000 rpm for 15 seconds followed by 5 minute incubation at room temperature. The assay plates were read at 5 minute intervals for 30 minutes in the ViewLux plate reader using 480nm excitation and 540nm emission filters. The results were normalized to the […] positive control ATA and DMSO.
With `CCCCC(=O)O[C@H]1CC[C@H]2[C@@H]3CCc4cc(O)ccc4[C@H]3CC[C@]12C`, the compound was classed as inactive.

In the case of `Oc1ccc(/C=C/c2cc(O)cc(O)c2)cc1`, the compound was classed as inactive.

As for `COc1ccc(/C=C/C(=O)O)cc1`, the outcome was inactive.

Consider `NC(=O)Oc1ccc(Cc2ccccc2)cc1`, for which the result was inactive.

For the compound `COc1cc(NCCCC(C)N)c2ncccc2c1` (stereo unspecified), the outcome was inactive.

Consider `CSc1nc2cc(Oc3cccc(Cl)c3Cl)c(Cl)cc2[nH]1`, for which the call was inactive.

Regarding `CCOC(=O)Oc1c(OC)cc(C(=O)O[C@@H]2C[C@@H]3CN4CCc5c([nH]c6cc(OC)ccc56)[C@H]4C[C@@H]3[C@H](C(=O)OC)[C@H]2OC)cc1OC`, the compound was called inactive.

As for `CC1CC(OC(=O)C(O)c2ccccc2)CC(C)(C)C1` (stereo unspecified), the result was inactive.

Turning to `CC(C)[C@@H](C)/C=C/[C@@H](C)[C@H]1CC[C@H]2/C(=C/C=C3\C[C@@H](O)CC[C@@H]3C)CCC[C@]12C`, the call was inactive.

As for `O=C(NNCS(=O)(=O)O)c1ccncc1`, the compound was called inactive.

For `COc1ccc2c(c1)N(C[C@H](C)CN(C)C)c1ccccc1S2`, the outcome was inactive.
